Data published in PubChem BioAssay.
Several values for one entry are separate records, joined by “and”; a condition that tells them apart may be missing. Equal values may be shown once. Records with an inconclusive call do not appear. Activity calls are given as the source filed them. Unless noted, the limit is not given here; nearly all actives have AC50 up to about 26 µM.

Assays:
[1] = growth inhibition of DIPG glioma cells, dose response, cell-based, SU-DIPG-XVII, MIPE5.0, CellTiter-Glo, qHTS (AID 1347060); conditions: SU-DIPG-XVII viability, CellTiter-Glo ATP luminescence;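 as to AC50: cells exposed to compound for 48 hours before viability readout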
[2] = growth inhibition of DIPG glioma cells, dose response, cell-based, SU-DIPG-XIII, MIPE5.0, CellTiter-Glo, qHTS (AID 1347064; cut-off not given, nearly all actives have AC50 up to about 23 µM;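 as to AC50: cells exposed to compound for 48 hours before the viability read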); conditions: SU-DIPG-XIII viability, CellTiter-Glo ATP luminescence
[3] = SU-DIPG-VI glioma cell viability, MIPE4.0 library, CellTiter-Glo luminescence, qHTS (AID 1347066; cut-off not given, nearly all actives have AC50 up to about 30 µM;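 also: cells exposed to compound for 48 hours before readout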); conditions: CellTiter-Glo ATP luminescence
[4] = JHH-DIPG-1 glioma cell viability, MIPE5.0 library, CellTiter-Glo luminescence, qHTS (AID 1347067); conditions: JHH-DIPG-1 glioma viability, CellTiter-Glo ATP luminescence;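 also: cells exposed to compound for 48 hours before readout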
[5] = SU-DIPG-XXV glioma cell viability, MIPE5.0 library, qHTS (AID 1347068; cut-off not given, nearly all actives have IC50 up to about 30 µM)
[6] = viability loss in pontine glioma line – cell-based, SU-DIPG-XXV, MIPE5.0, CellTiter-Glo, qHTS, dose response (AID 1347065); conditions: CellTiter-Glo ATP luminescence;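 also: cells exposed to compound for 48 hours before ATP readout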
[7] = sensitizers of A549 cells to miR-34 induction, primary screen, imaging, A549 dox-inducible miR-34, nuclei and caspase counts (AID 1347080;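 active = compounds whose cell count with miR-34 switched on is under 0.7 times the count with it off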); conditions: A549 miR-34 inducible, Hoechst nuclei count, 48 h
[8] = survival rescue of mitochondrial mutant cells in low glucose, primary screen, MELAS cybrids, Rieske KO mouse fibroblasts, CellTiter-Glo (AID 1508586;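 active = mean z-score across replicates of 1.96 or higher in either the MELAS or the Rieske mutant cell line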;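 also: z relative to plate mean and SD of compound and empty wells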)
[9] = ovarian cancer cell viability with rucaparib, profiling panel, oncology-focused library, rucaparib conditional (AID 1508598;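 active = normalized viability below 100% at a tested concentration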); conditions: patient-derived ovarian cancer cells, CellTiter-Glo viability, 144 h, stronger effect = lower value
[10] = liver-stage malaria parasite growth inhibition, primary screen, cell-based, HepG2, luciferase luminescence, HepG2 viability (AID 624349; in the data active = parasite load remaining mostly below about 12%, no sharp cut-off; inactive = mostly above about 10%;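 also: 100% = mean of DMSO negative control wells on the same plate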); conditions: P. berghei liver stage in HepG2, luciferase luminescence, concentration not given here; parasite load remaining: stronger effect = lower value; viability: measured here: HepG2 viability without parasites
[11] = test system: Hepatitis C virus NS3 helicase; experiment: HCV NS3 helicase inhibitors, primary screen, biochemical, fluorescence polarization, LOPAC1280 library (AID 687035; in the data active = inhibition above about 37%); conditions: Purified HCV NS3 helicase, Cy5-dT15 ssDNA binding fluorescence polarization; stronger effect = higher value; concentration not given here
[12] = Cy5 fluorescence quenching or enhancement artefacts, artefact control for HCV NS3 helicase inhibitor project, biochemical, LOPAC1280 (AID 687037; call rule not given here); conditions: Cy5-DNA-NS3h complex fluorescence interference counterscreen
[13] = phospholipid biosynthesis inhibitors in animal cells, primary screen, cell-based, LOPAC library, screen 4 (AID 1347384; call rule not given here); conditions: phospholipid biosynthesis inhibition screen, at 10 µM
[14] = viability rescue of complex I mutant cybrids, primary screen, cell-based, galactose medium, ATP luminescence (AID 1645843;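 active = z-score of at least 1.8 in each of two replicates, scored against plate mean and spread of sample wells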;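 also: positive z means more ATP and so rescue of galactose-driven cybrid death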); conditions: complex I mutant cybrid cells, 72 h, stronger effect = higher value
[15] = modifiers of HSF1 nuclear foci, imaging, Selleck Cancer Library (AID 1347162; in the data active = plate-normalised HSF1 focus index below about 0.46); conditions: human cells, at 10 µM; SSMD: measured here: HSF1 foci SSMD mean; cell count: measured here: cell number; plate-normalised HSF1 focus index: stronger effect = lower value
[16] = stronger effect = lower value, cell number ratio, induced over uninduced
[17] = measured here: relative caspase fold change +Dox/-Dox
[18] = measured here: total cells with miR-34 induction, stronger effect = lower value
[19] = measured here: total cells without miR-34 induction
[20] = MELAS cybrid survival, CellTiter-Glo 48 h, stronger effect = higher value
[21] = Rieske KO mouse fibroblast survival, CellTiter-Glo 72 h

CN1CCN(c2ncc(-c3cc(Cl)cc(Cl)c3Cl)c(N)n2)CC1
inactive: outcome [1] | outcome [2] | outcome [3] | outcome [4] | outcome [5]

Cn1cc(-c2nc(N[C@@H]3CCCC[C@@H]3N)c(F)c3c2C(=O)NC3)cn1
inactive: outcome [1] | outcome [2] | outcome [4] | outcome [5]

O=C(O)c1ccc(O)c2ncccc12
0.445: fold change [7, 17]
8640: cell count [7, 18]
9260: cell count [7, 19]
active: AC50 [2] 20.9 µM | viability ([9]; at 0.000305 µM, OCI-P5x cells, with rucaparib 20 µM, 100% = cells with rucaparib alone) 94.2% | viability ([9]; at 0.000305 µM, OCI-P5x cells, without rucaparib) 89.3% | viability ([9]; at 0.00122 µM, OCI-P5x cells, without rucaparib) 97.9% | viability ([9]; at 0.00488 µM, OCI-P5x cells, without rucaparib) 98.1% | viability ([9]; at 0.0781 µM, OCI-P5x cells, with rucaparib 20 µM, 100% = cells with rucaparib alone) 98.2% | viability ([9]; at 0.313 µM, OCI-P5x cells, with rucaparib 20 µM, 100% = cells with rucaparib alone) 96.3% | viability ([9]; at 1.25 µM, OCI-P5x cells, with rucaparib 20 µM, 100% = cells with rucaparib alone) 98.5%
0.0902: z-score [8, 21]
inactive: outcome [1] | outcome [6] | outcome [5] | fold change [7, 16] 0.933 | z-score [8, 20] -0.339 | viability ([9]; at 0.000305 µM, OCI-C5x cells, with rucaparib 10 µM, 100% = cells with rucaparib alone) 112% | viability ([9]; at 0.000305 µM, OCI-C5x cells, without rucaparib) 117% | viability ([9]; at 0.00122 µM, OCI-C5x cells, with rucaparib 10 µM, 100% = cells with rucaparib alone) 120% | viability ([9]; at 0.00122 µM, OCI-C5x cells, without rucaparib) 123% | viability ([9]; at 0.00122 µM, OCI-P5x cells, with rucaparib 20 µM, 100% = cells with rucaparib alone) 101% | viability ([9]; at 0.00488 µM, OCI-C5x cells, with rucaparib 10 µM, 100% = cells with rucaparib alone) 120% | viability ([9]; at 0.00488 µM, OCI-C5x cells, without rucaparib) 116% | viability ([9]; at 0.00488 µM, OCI-P5x cells, with rucaparib 20 µM, 100% = cells with rucaparib alone) 103% | viability ([9]; at 0.0195 µM, OCI-C5x cells, with rucaparib 10 µM, 100% = cells with rucaparib alone) 127% | viability ([9]; at 0.0195 µM, OCI-C5x cells, without rucaparib) 113% | viability ([9]; at 0.0195 µM, OCI-P5x cells, with rucaparib 20 µM, 100% = cells with rucaparib alone) 100% | viability ([9]; at 0.0195 µM, OCI-P5x cells, without rucaparib) 105% | viability ([9]; at 0.0781 µM, OCI-C5x cells, with rucaparib 10 µM, 100% = cells with rucaparib alone) 112% | viability ([9]; at 0.0781 µM, OCI-C5x cells, without rucaparib) 120% | viability ([9]; at 0.0781 µM, OCI-P5x cells, without rucaparib) 103% | viability ([9]; at 0.313 µM, OCI-C5x cells, with rucaparib 10 µM, 100% = cells with rucaparib alone) 108% | viability ([9]; at 0.313 µM, OCI-C5x cells, without rucaparib) 121% | viability ([9]; at 0.313 µM, OCI-P5x cells, without rucaparib) 102% | viability ([9]; at 1.25 µM, OCI-C5x cells, with rucaparib 10 µM, 100% = cells with rucaparib alone) 110% | viability ([9]; at 1.25 µM, OCI-C5x cells, without rucaparib) 115% | viability ([9]; at 1.25 µM, OCI-P5x cells, without rucaparib) 106% | viability ([9]; at 5 µM, OCI-C5x cells, with rucaparib 10 µM, 100% = cells with rucaparib alone) 115% | viability ([9]; at 5 µM, OCI-C5x cells, without rucaparib) 122% | viability ([9]; at 5 µM, OCI-P5x cells, with rucaparib 20 µM, 100% = cells with rucaparib alone) 111% | viability ([9]; at 5 µM, OCI-P5x cells, without rucaparib) 111%

O=[N+]([O-])c1ccc(-c2nc(-c3ccc(F)cc3)c(-c3ccncc3)[nH]2)cc1
67.5%: viability [10]
inactive: parasite load remaining [10] 29.6% | inhibition [11] 1% | fluorescence ratio (interference) [12] 1 | outcome [5] | fold change [7, 16] 1.15 and 0.939 | outcome [13] | z-score [14] -0.155
1.13 and 1.14: fold change [7, 17]
3850 and 6120: cell count [7, 19]
4420 and 5750: cell count [7, 18]
active: AC50 [1] 26.3 µM | AC50 [2] 18.6 µM | AC50 [6] 26.3 µM

CC(C)=CCC[C@](C)(O[C@@H]1O[C@H](CO[C@@H]2O[C@H](CO)[C@@H](O)[C@H](O)[C@H]2O)[C@@H](O)[C@H](O)[C@H]1O)[C@H]1CC[C@]2(C)[C@@H]1[C@H](O)C[C@@H]1[C@@]3(C)CC[C@H](O[C@@H]4O[C@H](CO)[C@@H](O)[C@H](O)[C@H]4O[C@@H]4O[C@H](CO)[C@@H](O)[C@H](O)[C@H]4O)C(C)(C)[C@@H]3CC[C@]12C
inactive: outcome [1] | outcome [2] | outcome [4] | outcome [5]

CN(C)c1cccc(-c2c3c(=O)n(-c4ccccc4Cl)[nH]c3cc(=O)n2C)c1
inactive: outcome [1] | outcome [2] | outcome [4] | outcome [5]

[2H]C([2H])([2H])C(O)([C@@H](C)/C=C/[C@@H](C)[C@H]1CC[C@H]2/C(=C/C=C3C[C@@H](O)C[C@H](O)C3)CCC[C@]12C)C([2H])([2H])[2H]
inactive: outcome [1] | outcome [2] | outcome [4]

NS(=O)(=O)OC[C@@H]1C[C@@H](n2ccc3c(N[C@H]4CCc5ccccc54)ncnc32)C[C@@H]1O
active: AC50 [1] 1.48 µM
inactive: outcome [2] | outcome [3] | outcome [4] | outcome [5]

C[C@H](NC(=O)C(=O)Nc1ccccc1C(C)(C)C)C(=O)N[C@@H](CC(=O)O)C(=O)COc1c(F)c(F)cc(F)c1F
inactive: outcome [1] | outcome [5]
active: AC50 [2] 16.6 µM | AC50 [4] 2.95 µM

O=C(Nc1ccc(-c2ccnc(Nc3ccc(N4CCOCC4)cc3)n2)cc1)C1CCCN1 (configuration not stated)
inactive: outcome [5] | fold change [7, 16] 0.711 | z-score [8, 20] -0.234
active: AC50 [1] 18.6 µM | AC50 [2] 18.6 µM | AC50 [6] 16.6 µM
7160: cell count [7, 19]
-0.152: z-score [8, 21]
5090: cell count [7, 18]
0.977: fold change [7, 17]

C[C@H]1CN(C2COC2)CCN1c1ccc(Nc2cc(-c3ccnc(N4CCn5c(cc6c5CC(C)(C)C6)C4=O)c3CO)cn(C)c2=O)nc1
inactive: outcome [1] | outcome [2] | outcome [4] | outcome [5]

C[C@@H]1O[C@@H](O[C@@H]2\C=C/C=C\C=C/C=C\C[C@H](C)OC(=O)/C=C\[C@H]3O[C@@H]3C[C@H](O)C[C@]3(O)C[C@@H](O)[C@@H](C(=O)O)[C@H](C2)O3)[C@H](O)[C@H](N)[C@@H]1O
inactive: outcome [1] | outcome [2] | outcome [4] | outcome [5]

NCC1CCN(c2nccc(-c3ccc4ccccc4c3)n2)CC1
active: AC50 [1] 11.8 µM | AC50 [2] 16.6 µM | AC50 [4] 10.5 µM

COc1ccc(CNC(=O)Nc2ncc([N+](=O)[O-])s2)cc1
5600: cell count [7, 18]
7050: cell count [15]
inactive: parasite load remaining [10] 31.3% | fold change [7, 16] 1.06 | plate-normalised HSF1 focus index [15] 1.08 | z-score [8, 20] -0.43
0.577: fold change [7, 17]
1.38: SSMD [15]
-0.202: z-score [8, 21]
5270: cell count [7, 19]
94.6%: viability [10]
active: AC50 [1] 18.6 µM | AC50 [2] 20.9 µM | AC50 [6] 20.9 µM

COc1cc(C)[nH]c(=O)c1CN1CCc2c(Cl)cc([C@H](OC)C3COC3)c(Cl)c2C1=O
inactive: outcome [1] | outcome [2] | outcome [4] | outcome [5]

Fc1ccc(-c2csc3ncnc(NCc4ccc5c(c4)OCO5)c23)cc1
inactive: outcome [5]
active: AC50 [1] 20.9 µM | AC50 [2] 16.6 µM | AC50 [4] 18.6 µM

CN1C(N)=N[C@](C)(c2cc(NC(=O)c3ccc(F)cn3)ccc2F)CS1(=O)=O
inactive: outcome [1] | outcome [2] | outcome [4] | outcome [5]
